Source: PubChem
This is a sample that favours compounds with a hit; in the whole collection about 8.9% have one here.
MCF10A rereplic: inducers of DNA re-replication in MCF 10A breast cells. MCF 10A DNA re-replication, Hoechst nuclear intensity, 48 h. Potency, µM (top dose mostly 46.1 µM), actives largely listed as activators. 350,000 tested, 2.9% active. AID 624296; further: nearly all actives have a fitted effect of over 50% in size
D3 ag: agonists of human D3 dopamine receptor. D3R DiscoveRx beta-arrestin cells, luminescence, 90 min. 410,000 tested, 0.58% active. max activation, %; in the data active means max activation above about 30%
Target sequence (P35462 whole entry, looked up): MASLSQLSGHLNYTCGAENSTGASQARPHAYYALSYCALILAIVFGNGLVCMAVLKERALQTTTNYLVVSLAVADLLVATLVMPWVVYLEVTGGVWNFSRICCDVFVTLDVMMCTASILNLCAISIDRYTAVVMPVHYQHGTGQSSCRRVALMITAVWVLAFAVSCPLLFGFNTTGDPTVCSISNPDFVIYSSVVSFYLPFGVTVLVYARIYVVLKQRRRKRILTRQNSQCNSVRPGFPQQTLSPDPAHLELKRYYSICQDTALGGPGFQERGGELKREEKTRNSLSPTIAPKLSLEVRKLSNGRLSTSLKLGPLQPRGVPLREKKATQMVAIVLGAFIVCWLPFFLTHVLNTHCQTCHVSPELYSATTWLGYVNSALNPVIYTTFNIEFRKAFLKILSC
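Agonist mode: compounds and dopamine controls were applied to plated cells for 90 min at 37 degrees C after an overnight attachment at 1500 cells/well. Luminescent read-out followed 30 - 60 minutes at room temperature with DiscoveRx detection reagent.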
DRD3 antagonist: D3 dopamine receptor (human) antagonism. P35462. D3R cells, DiscoveRx beta-arrestin luminescence, antagonist mode; stronger effect = lower value. max response, negative = inhibition, %. 360,000 tested, 2.5% active. AID 652054; in the data active means max response below about -50%; inconclusive means no clear call, values can overlap the other calls
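Cells expressing the human receptor were seeded at 1500 cells/well, incubated overnight at 37 degrees C in 5% CO2, then exposed to library compounds with dopamine controls for 90 minutes at 37 degrees C before luminescent detection.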
KB-V1 cytotox: kills drug-selected multidrug resistant KB-V1 cells. KB-V1 MDR cells viability, CellTiter-Glo, 72 h. Potency, µM (series often up to 46.1 µM), hits mostly cytotoxic. 400,000 tested, 3.4% active. AID 1347076; further: nearly all actives have a fitted effect of over 60% in size
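KB-V1, DMEM (no phenol red) + 10% FBS; cpd pin-transferred, titration series; 72 h, 37 degrees C; CellTiter-Glo, luminescence. Data normalized, curve-fit.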
SW480 rerep: induces DNA re-replication in SW480 colon adenocarcinoma cells; SW480 DNA re-replication, Hoechst DNA content imaging, 48 h; Potency, µM (top dose mostly 46.1 µM), most hits filed as activators; 340,000 tested, 1.8% active; further: nearly all actives have a fitted effect of over 55% in size
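Compounds, transferred as 23 nL by pin tool, were incubated with cells for 48 hr; DNA content per nucleus was then quantified by Hoechst staining and fluorescence plate imaging.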
KB-3-1 tox: kills parental KB-3-1 adenocarcinoma cells; KB-3-1 viability, CellTiter-Glo ATP luminescence, 72 h; Potency, µM (doses to about 46.1 µM), actives largely listed as cytotoxic; 400,000 tested, 1.4% active; further: nearly all actives have a fitted effect of over 60% in size
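Screening of KB-3-1 cells (DMEM, 10% FBS, phenol-red free) ran from lowest to highest compound concentration; after 72 h at 37 °C viability was read luminescently and curves fitted.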
A number is an active result; 0 = inactive; ? = inconclusive; - = not tested or not shown. Unless noted, the call rests on the fitted dose curve; in most records, active means well fitted curve in the direction sought with a large enough effect; inconclusive means small, poorly fitted or top-dose-only effect, or another doubt; inactive means no such curve, though single readings can be large; an effect the other way counts as inactive or inconclusive.

SMILES	MCF10A rereplic	D3 ag	DRD3 antagonist	KB-V1 cytotox	SW480 rerep	KB-3-1 tox
N#Cc1ccccc1Cn1cc(/C=N/Nc2ccc([N+](=O)[O-])cn2)c2ccccc21	0	0	-52	?	0	0
COc1ccc(NC(=O)c2[nH]nc3c2CSc2ccccc2-3)c(OC)c1	-	0	-	?	-	0
COc1ccccc1N1CCN(CC(=O)NCc2ccc(Cl)cc2)CC1	0	0	-70	0	0	0
CCc1ccc(-c2nc(CN3CCCC(C(=O)NCc4ccc(C)cc4)C3)c(C)o2)cc1 (configuration not stated)	-	0	-	0	-	0
Cc1ccc(Oc2nnc(-c3ccc(C)cc3)c3ccccc23)cc1	0	0	0	18µM	0	?
FC(F)(F)c1cccc(NC(=S)NCc2ccc(Cl)cc2)c1	18µM	0	0	?	0	?
O=C(Cn1c(=O)n(-c2ccccc2)c(=O)c2c3c(sc21)CCCC3)Nc1ccc(F)cc1F	-	0	-	0	-	0
COc1ccc2nc(C)cc(NCc3cccc(C(F)(F)F)c3)c2c1	20.6µM	0	0	?	23.1µM	0
Cc1cccc(NC(=O)c2ccc(CN3CCc4ccccc4C3)cc2)c1C	23µM	0	-78	?	0	?
O=C(C1CCN(S(=O)(=O)c2cnc[nH]2)CC1)N1CCn2c1nc1ccccc12	0	0	-118.3	0	0	0
CC(C)(C)c1ccc(NC(=O)N2CCCN(c3ccc([N+](=O)[O-])cn3)CC2)cc1	0	0	0	10.3µM	0	?
COc1cc(/C=C2\C=Cc3ccccc32)ccc1N(C)C	-	-	-	0	-	0
Cc1cc(C)cc(Nc2c3c(nc4ncnn24)CCC3)c1	?	0	0	2.06µM	?	0
COC(=O)c1ccc(-c2nc3ccccc3[nH]2)cc1	0	0	?	18.4µM	-	?
Cc1cc2c(cc1C)C(=O)C(Br)=C(N)C2=O	?	0	0	0	?	0
Cc1ccccc1NC(=O)/C=C1\SC(=O)NC1=O	23µM	0	0	?	?	0
Cc1cccc(OCC(=O)Nc2ccccc2OCc2cc(=O)n3cc(C)ccc3n2)c1	-	0	-	0	-	0
O=C(NCCc1ccccc1)c1ccc(CS(=O)(=O)c2ccc(Br)cc2)o1	?	0	0	0	0	0
O=C(NCCN1CCC(n2c(=O)[nH]c3ccccc32)CC1)N1c2ccccc2Sc2ccccc21	-	0	-111	0	-	?
COc1ccccc1-c1c(C(F)(F)F)oc2c(CN3CCCCC3C)c(O)ccc2c1=O (configuration not stated)	-	0	-	0	-	0
O=S(=O)(Nc1nc2ccccc2nc1Nc1ccc2c(c1)OCO2)c1ccc(F)cc1	0	0	0	5.8µM	0	?
O=C(C(=Cc1ccccc1)CN1CCCCC1)c1ccccc1	0.651µM	0	-91.4	?	2.91µM	5.17µM
CCN(Cc1ccccc1)c1ccccc1	0	0	0	0	0	0
Cc1ccc(/C=N/NC(=O)c2nnn(-c3nonc3N)c2-c2ccc3c(c2)OCO3)s1	0	0	0	?	0	0
CCC(=O)OCC(=O)[C@@]1(OC(=O)CC)[C@H](C)C[C@H]2[C@@H]3CCC4=CC(=O)C=C[C@]4(C)[C@@]3(F)[C@@H](O)C[C@@]21C	-	0	-	-	-	-
SMILES	MCF10A rereplic	D3 ag	DRD3 antagonist	KB-V1 cytotox	SW480 rerep	KB-3-1 tox
COc1cccc(Cn2c(=S)[nH]c3ccc(N4CCOCC4)cc3c2=O)c1	?	0	0	3.7µM	?	0
COc1ccc2cc(C(=O)N/N=C/c3sc4ccccc4c3O)ccc2c1	?	0	?	23µM	?	13µM
O=C(C=Cc1ccccc1)c1cc(Br)ccc1O	?	0	0	0	?	0
Cc1nc2ccccc2c(=O)n1/N=C/c1ccc(O)cc1O	0	0	0	0	0	0
O=C(Nc1ccccc1Oc1ccccc1)c1cccc([N+](=O)[O-])c1	0	0	0	18.4µM	0	0
O=C(/C=C/c1ccc(C(F)(F)F)cc1)OC(C(=O)NC1CC1)c1ccccc1 (configuration not stated)	-	-	-	0	-	0
C/C1=C2/[N-]C(C(CC(N)=O)[C@@]2(C)CCC(=O)NCC(C)OP(=O)([O-])O[C@H]2[C@@H](O)[C@@H](n3cnc4cc(C)c(C)cc43)O[C@@H]2CO)[C@]2(C)N=C(/C(C)=C3N=C(/C=C4N=C1C(CCC(N)=O)C\4(C)C)[C@@H](CCC(N)=O)[C@]\3(C)CC(N)=O)[C@@H](CCC(N)=O)[C@]2(C)CC(N)=O.CC(=O)O.[Co] (some centres not stated)	0	-	-	-	0	-
Cc1cc(NC(=O)CSc2ccc(-c3nc4cc(C)c(C)cc4[nH]3)cn2)no1	0.184µM	0	?	?	?	0
CS(=O)(=O)N(Cc1ccccc1)c1ccc(C(=O)Nc2ccc(Cl)cc2)cc1	-	0	-	?	-	?
CCCS(=O)(=O)NC(=O)C1(C)CCCN(C(=O)COc2ccc(Cl)cc2Cl)C1 (configuration not stated)	-	0	0	0	-	0
COc1ccccc1CNCC(O)(c1ccc(F)cc1)c1ccc(F)cc1	0	0	0	0	0	0
COc1cc([N+](=O)[O-])cc(/C=N/NC(=O)c2ccc(NC(=O)c3ccc(C)cc3)cc2)c1O	0	0	0	0	?	5.17µM
Oc1ccccc1Nc1nc(NCC2CCCO2)c2ccccc2n1 (configuration not stated)	?	0	0	16µM	0	?
CCC1CCc2c(c3ccccc3[nH]c2=O)O1 (configuration not stated)	0	0	0	?	0	0
Cc1cc(NCc2ccccc2)nc(-c2ccccc2O)n1	?	0	0	16µM	0	?
N#Cc1c(N2CCOCC2)nsc1-c1ccccc1	0	0	0	?	0	10.3µM
O=C(Nc1ccc(F)cc1)c1nc(S(=O)(=O)Cc2ccccc2)ncc1Cl	0	0	-110.0	?	0	5.17µM
COC1(OC)N=C(N)C2(C#N)C(c3cccc(Oc4ccccc4)c3)C12C#N (configuration not stated)	0	0	-50.1	0	0	0
COCCn1c(C)cc(O)c(C(c2ccc(Cl)cc2)N2CCN(c3ccccc3)CC2)c1=O (configuration not stated)	-	0	-	0	-	0
CC1CCN(C(C)C(=O)Nc2ccccc2-c2ccccc2)CC1 (configuration not stated)	0	0	-56	?	0	?
CCOC(=O)c1cc(C)sc1NC(=O)C(c1ccccc1)c1ccccc1	26µM	0	0	0	0	0
CCOC(=O)N1CCN(Cc2nc3cc([N+](=O)[O-])ccc3n2C(C)C)CC1	-	0	-	?	-	0
COC(=O)[C@@]12C[C@@H](CC(=O)NCc3ccccc3)C(=O)N(Cc3ccccc3)C1=CCC(C)(C)C2	-	0	0	20.6µM	-	?
C/C(=N\Nc1nc(-c2ccccn2)nc2ccccc12)c1ccc(F)cc1	0	0	0	?	?	0
COc1ccc(NC(=O)/C=C/c2ccccc2)cn1	0	0	0	0	0	0
CCCCN1CC(COCc2ccccc2)Oc2ccccc2S1(=O)=O (configuration not stated)	0	0	0	0	?	0
OC(COCc1ccccc1)CN1CCN(Cc2ccc3c(c2)OCO3)CC1 (configuration not stated)	0	0	0	0	0	0
Fc1ccc(-c2ccnc3nc(N4CCOCC4)nn23)cc1	0	0	0	0	0	0
